SW480 rereplic – inducers of DNA re-replication in SW480 colon cancer cells; Potency, µM (series often up to 46.1 µM), without a hit: at the top dose re-replication activation, hits mostly activators; SW480 DNA re-replication, Hoechst DNA content imaging, 48 h; hit rate 1.8% among 340,000; AID 624297; also: % of control where 0% means no effect; nearly all actives have a fitted effect of over 55% in size
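Image-based read-out: total Hoechst fluorescence of nuclei (405 nm excitation, 500-530 nm emission), with hits raising the fraction of high-intensity nuclei. SW480 colon cells incubated 48 hr with compounds at 37 C.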
MCF10A rereplic – inducers of DNA re-replication in MCF 10A breast cells; MCF 10A DNA re-replication, Hoechst nuclear intensity, 48 h; Potency, µM (series often up to 46.1 µM), for the others: at the top dose activity, positive = re-replication, hits mostly activators; hit rate 2.9% among 350,000; also: % of control where 0% means no effect; nearly all actives have a fitted effect of over 50% in size
VP16 counter – inhibits Gal4-VP16 luciferase reporter, ROR gamma counter-screen; Drosophila S2 Gal4-VP16 UAS-luciferase, luminescence, 20 h; Potency, µM (highest dose often 53.6 µM), inactives show top-dose activity, negative = inhibition, usual class: inhibitors; hit rate 3.5% among 310,000;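 also: Gal4-VP16 expression switched on by copper sulfate through the metallothionein promoter; % is scaled to controls: 0 for no effect and ±100 for the full control effect; nearly all actives have a fitted effect of over 50% in size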
ELG1 repair inh – inhibitors of ELG1-dependent DNA repair in HEK293T cells | HEK293T ELG1-luciferase reporter, luminescence, 16 h; DNA damage induced by 5-fluorouridine | hit rate 2.3% among 330,000 | Potency, µM (doses to about 46.1 µM), for inactives: at the top dose activity change, negative = inhibition, usual class: inhibitors; also: % is scaled to controls: 0 for no effect and ±100 for the full control effect; nearly all actives have a fitted effect of over 55% in size
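Quantitative HTS, concentration-response format. 2,000 cells/well co-treated with 5-fluorouridine and compound, 16 hr in 5% CO2 at 37 °C; ONE-Glo luminescence read after 30 min.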
RORgamma inh – ROR gamma (mouse) transcription inhibition; P51450; Drosophila S2 Gal4-RORgamma UAS-luciferase reporter, 20 h; Potency, µM (doses to about 53.6 µM), for the others: top-dose activity change, negative = inhibition, most hits filed as inhibitors; hit rate 5.4% among 310,000; also: % is scaled to controls: 0 for no effect and ±100 for the full control effect; nearly all actives have a fitted effect of over 60% in size
Target sequence (P51450 whole entry, looked up, the tested form may be a part): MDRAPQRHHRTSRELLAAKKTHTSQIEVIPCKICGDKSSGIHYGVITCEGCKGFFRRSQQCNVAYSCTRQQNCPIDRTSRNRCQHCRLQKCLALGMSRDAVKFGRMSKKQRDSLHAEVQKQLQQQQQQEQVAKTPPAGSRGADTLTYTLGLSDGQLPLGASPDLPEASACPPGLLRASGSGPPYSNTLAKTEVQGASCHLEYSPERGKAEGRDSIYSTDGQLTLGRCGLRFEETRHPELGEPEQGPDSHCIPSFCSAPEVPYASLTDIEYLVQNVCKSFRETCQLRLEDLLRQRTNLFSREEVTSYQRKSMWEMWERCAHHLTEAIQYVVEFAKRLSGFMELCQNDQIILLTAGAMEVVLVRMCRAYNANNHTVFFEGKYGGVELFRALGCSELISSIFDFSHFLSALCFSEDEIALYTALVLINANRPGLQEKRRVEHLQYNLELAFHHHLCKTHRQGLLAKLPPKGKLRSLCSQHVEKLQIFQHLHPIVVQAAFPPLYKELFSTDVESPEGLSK
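Drosophila S2 cells stably expressing Gal4-DBD/mouse RORγ fusion under metallothionein promoter plus UAS-luciferase; compound 1 h, then 700 uM CuSO4 induction for 20 h at ambient temperature; inhibition read as reduced luminescence.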
* marks the source's active call; other numbers are inactive results; ? = inconclusive; / = not tested or not shown; [ ] = dose if it differs, or a comment. Only some compounds are listed: those with a hit (about 10% of all), similar ones and a draw of the others. Calls follow the shape of the dose curve; as a rule, active = well fitted curve in the direction sought with a large enough effect; inconclusive = small, poorly fitted or top-dose-only effect, or another doubt; inactive = no such curve, though single readings can be large; an effect the other way counts as inactive or inconclusive. Potency is read from the fitted curve at half-maximal effect.

SMILES | SW480 rereplic | MCF10A rereplic | VP16 counter | ELG1 repair inh | RORgamma inh
CN(C)CCC(=O)N1C/C(=C/c2ccccc2)C(=O)/C(=C\c2ccccc2)C1 | ? | 31% | / | / | /
NC(=O)c1ccccc1NC(=O)Cc1cccs1 | -3% | 2% | -1% | 2% | 0%
Cc1cc(Cl)ccc1OCC(=O)Nc1ccccc1N1CCOCC1 | 1% | 21% | -9% | 11% | ?
CC(=O)c1ccc(C(=O)Nc2nnc(-c3ccc(Cl)cc3)o2)cc1 | ? | 13% | 2.5µM* | ? | -35%
O=C(NCCc1ccc(Cl)cc1)c1cc(-c2ccncc2)nc2ccccc12 | 22% | 14% | -12% | -27% | 8%
CCOC(=O)C(C)(C)N(Cc1ccccc1C)S(=O)(=O)c1ccc(Cl)c([N+](=O)[O-])c1 | ? | 18µM* | -16% | ? | 2%
COc1ccccc1N=Nc1ccc(O)c2ncccc12 | 10% | 18% | 3.2µM* | ? | 2.8µM*
S=C(NCc1ccccc1)NNc1ccccc1 | 1% | -2% | 3.2µM* | -14% | 1.4µM*
Cn1cnc(S(=O)(=O)Nc2cc(C(F)(F)F)ccc2N2CCOCC2)c1 | -6% | 0% | 2% | -5% | 1%
Cc1onc(-c2ccccc2Cl)c1C(=O)N/N=C(\N)COc1ccc(Cl)cc1 | -1% | 15% | 1µM* | -6% | 0.45µM*
CC1CC(C)(C)Nc2ccc(OC(=O)c3ccco3)cc21 (configuration not stated) | ? | 15µM* | 2.5µM* | ? | 5µM*
COC(=O)C1=C(C)N(Cc2ccccc2)[C@]23O[C@](C(=O)OC)(C(=O)N2C1c1ccccc1)C1CCOC(=O)C13 (some centres not stated) | / | / | 2%[10 µM] | / | -14%[10 µM]
O=C(Nc1cccc(F)c1)N1CC[C@@]2(CCCNC2)C1 | / | / | 14% | / | -12%
COc1ccccc1NC(=O)c1cc2c(CO)cnc(C)c2oc1=Nc1cc(OC)c(OC)c(OC)c1 | 0% | 0% | -11% | 1% | 19%
CCOC(=O)C1=C(N)Oc2c(c(=O)[nH]c3ccccc23)C1c1ccccc1 (configuration not stated) | 5% | ? | 5% | ? | -4%
O=C1CN(S(=O)(=O)c2ccc([N+](=O)[O-])cc2)CC(=O)N1 | -2% | -1% | -2% | 6% | -4%
CC(=NNC(=S)N1CCN(C2CCCCCC2)CC1)c1ccccn1 | ? | 16µM* | / | / | /
N#C/C(=C\c1cccc(NC(=O)c2ccccc2Cl)c1)C(=O)NCCc1ccccc1 | 18µM* | ? | ? | 15µM* | ?
CCOC(=O)c1[nH]c2ccc(Cl)cc2c1NC(=O)/C=C/c1ccc2c(c1)OCO2 | ? | ? | 4.5µM* | -2% | ?
COc1ccccc1OCC(=O)NNC(=O)Nc1ccc(Cl)cc1 | 18µM* | 23µM* | -4% | 15% | 12%
CCN(CC)C(=O)CSc1nc2cc3c(cc2c(=O)n1CCCC(=O)NCCc1ccc(OC)c(OC)c1)OCO3 | -3% | -2% | -14% | ? | 0%
CCc1nc(CN2CCN(c3cc(C(F)(F)F)ccn3)CC2)c(C)[nH]1 | -19% | 20% | 5% | 7.3µM* | -20%
CC(C)(C)OC(=O)N1CCC(CNC(=O)c2ccc(F)cc2)CC1 | -2% | 1% | 2% | -11% | 3%
O=C(COc1ccc(Br)cc1)Nc1ccc(CN2CCOCC2)cc1 | 3% | 8% | -17% | -5% | 39%
CC(=O)n1cc([C@H]2C=C(C(=O)N3CCN(Cc4ccccc4)CC3)O[C@@H](OCCCCO)C2)c2ccccc21 | 18%[9.22 µM] | -1% | 3% | -6% | 8%
SMILES | SW480 rereplic | MCF10A rereplic | VP16 counter | ELG1 repair inh | RORgamma inh
O=C(CN1C(=O)NC2(CCCC2)C1=O)N1CCN(c2ccc(C(F)(F)F)cc2[N+](=O)[O-])CC1 | -3% | 19% | / | / | /
CCN1C=C(Cc2cccs2)C2=C(C1)C(c1cccs1)C(C#N)=C(N)O2 (configuration not stated) | 25% | 21µM* | -2% | ? | 18%
Cc1ccc(S(=O)(=O)NCC(=O)OCC(=O)NCc2ccc(F)cc2)cc1 | ? | -12% | -2% | 7% | -8%
Cc1csc(N/N=C/c2ccccn2)n1 | 3.7µM* | ? | 1.1µM* | ? | 0.35µM*
O=C(NCc1ccc2c(c1)OCO2)O[C@@H]1C(=O)c2cc(Br)ccc2O[C@H]1c1ccc2c(c1)OCO2 | / | / | -11% | / | ?
CCNCc1nc2cc(OC)c(OC)cc2c(=O)[nH]1 | -8% | 2% | 4% | -2% | -12%
Cc1ccc(CC2S/C(=N/N=C/c3ccco3)NC2=O)cc1 (configuration not stated) | 6% | 3% | 11µM* | 3% | 1.4µM*
O=C(Cn1ncc(Cl)c(Cl)c1=O)N1CCN(S(=O)(=O)c2ccc3ccccc3c2)CC1 | ? | ? | ? | ? | 13µM*
O=C1c2ccccc2C(=O)N1CCCCSc1nc2ccccc2c(=O)n1CCCN1CCOCC1 | 8% | 27% | -10% | 21µM* | 31%
O=C(Nc1ncc(Cc2ccccc2Cl)s1)C1=NCCN1 | 5% | -2% | 3.2µM* | -4% | 4µM*
Cc1ccccc1C(=O)NC1CCN(CC(=O)NC2CCCCC2)CC1 | 6% | 9% | 1% | 3% | 5%
O=C(N/N=C/c1cccs1)c1ccc(NC(=O)c2ccccc2Cl)cc1 | -3% | -7% | ? | ? | 10µM*
COc1ccc(NC(=O)/C(C#N)=C/c2ccc(Sc3nncn3C)c([N+](=O)[O-])c2)cc1 | ? | ? | 22µM* | ? | -40%
COc1ccccc1NS(=O)(=O)c1ccc(C)c(NS(=O)(=O)c2cc(C(=O)O)cc(C)c2C)c1 | -8% | -7% | -3% | 11% | 6%
CCNC(=S)N1CCC(Cc2ccccc2)CC1 | -7% | 7% | 8% | ? | 18%
O=C(C=C=Nc1ccccc1)C(=O)N=C=Cc1ccccc1 | ? | 4.6µM* | 7.1µM* | 4% | 4µM*
O=C(CN1c2cccc3cccc(c23)S1(=O)=O)Nc1ccccc1F | -3% | 4% | -9% | ? | 0%
Cc1cc(C)cc(NS(=O)(=O)c2ccc(NC(=S)NC(=O)c3ccc(Br)o3)cc2)c1 | 4% | -6% | 7.9µM* | ? | 3.5µM*
S=c1[nH]c(-c2ccccc2)cn1/N=C/c1ccc(Br)cc1 | -1% | 11% | 7.1µM* | -16% | 0.4µM*
COC(=O)CSc1nc(SC)nc2c1sc1nc(-c3ccco3)c3c(c12)CC(C)(C)OC3 | -2% | 1% | / | / | /
C=CCSc1nc(C)c(Cc2cccc3ccccc23)c(=O)[nH]1 | -1% | -10% | -25%[10 µM] | -4% | 24%
CCOC(=O)N1CCC(NC(=O)c2cc(C(=O)Nc3ccc(S(=O)(=O)N4CCOCC4)cc3)ccc2CO)CC1 | -8% | 8% | 1% | ? | -31%
O=[N+]([O-])c1ccccc1S(=O)(=O)Nc1ccc(S(=O)(=O)N2CCOCC2)cc1 | -13% | -13% | 2% | -1% | -41%
S=c1[nH]nc(C2CC2c2ccc(Cl)cc2)n1-c1ccc(Cl)cc1 (configuration not stated) | ? | ? | ? | 1% | 2.2µM*
COc1ccc(C(=O)/C=C/c2cc(OC)c(O)c(OC)c2)c(F)c1 | 27% | ? | ? | 8.2µM* | ?
COc1ccccc1Cn1c(=S)[nH]c2ccccc2c1=O | 0% | 7% | 14µM* | -1% | 10µM*

High-throughput results deposited in PubChem BioAssay by National Center for Advancing Translational Sciences (NCATS).
